# The panel holds about 79,000 compounds, 15% with a hit somewhere; the sample as a whole holds those more often. Unmarked numbers belong to inactive results. The source made the active and inactive calls. Cut-off read from the data, not from the text of the source: active = growth inhibition above about 70%; inactive = the rest.
# Tests used:
# [1] = NCI Yeast Anticancer Drug Screen. Data for the rad52 strain (AID 147);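 note: 0% = growth of vehicle-treated control cultures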; conditions: S. cerevisiae rad52 mutant growth inhibition, stronger effect = higher value
# How it was run: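 Here a repair-compromised yeast strain receives each compound; its growth is then quantified and normalised to vehicle-only controls.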
# [2] = NCI Yeast Anticancer Drug Screen. Data for the wt1 strain (AID 149);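 note: 0% = growth of vehicle-treated wt1 cultures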; conditions: S. cerevisiae wt1 strain (SPY 50644) growth inhibition, stronger effect = higher value
# How it was run: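 Measured: growth of wt1 yeast under compound versus vehicle treatment, reported as inhibition.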
# [3] = NCI Yeast Anticancer Drug Screen. Data for the rad50EPP+ strain (AID 151);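 note: 0% = growth of vehicle-treated control cultures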; conditions: S. cerevisiae rad50 mutant strain, stronger effect = higher value
# How it was run: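 Read-out is yeast growth inhibition relative to vehicle; cells used were the rad50EPP+ strain.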
# [4] = NCI Yeast Anticancer Drug Screen. Data for the mgt1 strain (AID 153); conditions: S. cerevisiae mgt1 mutant growth inhibition, stronger effect = higher value
# How it was run: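 Measured: inhibition of mgt1 yeast growth by compound, normalized to vehicle-treated cultures.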
# [5] = NCI Yeast Anticancer Drug Screen. Data for the rad50 strain (AID 155);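 note: 0% = growth of vehicle-only cultures of the same strain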; conditions: S. cerevisiae rad50 strain growth inhibition, stronger effect = higher value
# How it was run: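 Growth of the mutant yeast was measured after compound exposure and referenced to vehicle-treated cultures.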
# [6] = NCI Yeast Anticancer Drug Screen. Data for the mec2-1 strain (AID 157); conditions: S. cerevisiae mec2-1 strain, stronger effect = higher value
# How it was run: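 Using mec2-1 yeast: add compound, measure growth, express inhibition versus vehicle-treated cultures.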
# [7] = NCI Yeast Anticancer Drug Screen. Data for the rad14 strain (AID 159);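 note: 0% = growth of vehicle-treated control cultures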; conditions: S. cerevisiae rad14 strain growth inhibition, stronger effect = higher value
# How it was run: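 Here, inhibition of yeast growth was measured after compound exposure, using a strain with a genetic defect in DNA damage repair and vehicle-treated cultures as the reference.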
# [8] = NCI Yeast Anticancer Drug Screen. Data for the sgs1 mgt1 strain (AID 161);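 note: 0% = growth of cultures given vehicle only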; conditions: S. cerevisiae sgs1 mgt1 strain, stronger effect = higher value
# How it was run: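 Yeast cells carrying a defined DNA-repair defect were exposed to test compounds. Growth inhibition was measured relative to vehicle-treated controls.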
# [9] = NCI Yeast Anticancer Drug Screen. Data for the CLN2oe strain (AID 163);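 note: 0% = growth of vehicle-only control cultures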; conditions: S. cerevisiae CLN2oe strain, stronger effect = higher value
# How it was run: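 Whole-cell yeast growth assay. A strain engineered for altered cell-cycle control received compound, and inhibition relative to vehicle-treated cultures was recorded.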
# [10] = NCI Yeast Anticancer Drug Screen. Data for the cln2 rad14 strain (AID 165);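 note: 0% = growth equal to vehicle treated cultures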; conditions: S. cerevisiae cln2 rad14 strain, stronger effect = higher value
# How it was run: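 Yeast strain cln2 rad14, bearing defects in cell cycle control and DNA repair, serves as the test system; values reflect growth inhibition compared with vehicle.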
# [11] = NCI Yeast Anticancer Drug Screen. Data for the bub3 strain (AID 167); conditions: S. cerevisiae bub3 mutant strain, stronger effect = higher value
# How it was run: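 Whole-cell yeast assay. The mutant strain was incubated with compounds, and growth inhibition was determined by comparison with vehicle-treated cells.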
# [12] = NCI Yeast Anticancer Drug Screen. Data for the wt2 strain (AID 169);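 note: 0% = growth of vehicle-treated yeast cultures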; conditions: S. cerevisiae wt2 strain growth inhibition, stronger effect = higher value
# How it was run: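 Treated yeast vs. vehicle-treated yeast: growth inhibition determined.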
# [13] = NCI Yeast Anticancer Drug Screen. Data for the mlh1 strain (AID 171);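 note: 0% = growth of vehicle-treated control cultures of the same strain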; conditions: S. cerevisiae mlh1 strain growth inhibition, stronger effect = higher value
# How it was run: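 A yeast strain with a defined genetic lesion serves as the test organism. Cultures receive compound or vehicle, and growth is measured.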
# [14] = NCI Yeast Anticancer Drug Screen. Data for the sgs1 strain (AID 173);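 note: 0% = growth of vehicle-only control cultures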; conditions: S. cerevisiae sgs1 mutant, stronger effect = higher value
# How it was run: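 A genetically defined yeast mutant is incubated with the test compound, and its growth is compared to that of the same strain given vehicle.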
# [15] = NCI Yeast Anticancer Drug Screen. Data for the mlh1 rad18 strain (AID 175); conditions: S. cerevisiae mlh1 rad18 strain growth inhibition, stronger effect = higher value
# How it was run: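 Steps: expose repair-defective yeast to compound; measure growth; express inhibition against vehicle-treated controls.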
# [16] = NCI Yeast Anticancer Drug Screen. Data for the rad18 strain (AID 177); conditions: S. cerevisiae rad18 mutant growth inhibition, stronger effect = higher value
# How it was run: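 Measured value is growth inhibition of a yeast strain bearing a DNA repair alteration, referenced to vehicle-treated cells.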
# [17] = at 5.0 µM (retest, dose inferred, filed as 0.5)
# [18] = at 50.0 µM (retest, dose inferred, filed as 5.0)
smiles,measurement,setting,value
COc1cc(C2c3cc4c(cc3OC(OC(C)=O)C2C)OCO4)cc(OC)c1OC (stereo unspecified),growth inhibition,[1]; at 1.2 µM,-1%
same,growth inhibition,[1]; at 3.7 µM,-2%
same,growth inhibition,[1]; at 11.0 µM,-2%
same,growth inhibition,[1]; at 33.0 µM,-5%
same,growth inhibition,[1]; at 100.0 µM,82% (active)
same,growth inhibition,[2]; at 1.2 µM,-2%
same,growth inhibition,[2]; at 3.7 µM,-3%
same,growth inhibition,[2]; at 11.0 µM,-5%
same,growth inhibition,[2]; at 33.0 µM,-11%
same,growth inhibition,[2]; at 100.0 µM,56%
same,growth inhibition,[3]; at 1.2 µM,-3%
same,growth inhibition,[3]; at 3.7 µM,-1%
same,growth inhibition,[3]; at 11.0 µM,1%
same,growth inhibition,[3]; at 33.0 µM,-1%
same,growth inhibition,[3]; at 100.0 µM,5%
same,growth inhibition,[4]; at 1.2 µM,-2%
same,growth inhibition,[4]; at 3.7 µM,-1%
same,growth inhibition,[4]; at 11.0 µM,-10%
same,growth inhibition,[4]; at 33.0 µM,-12%
same,growth inhibition,[4]; at 100.0 µM,43%
same,growth inhibition,[5]; at 1.2 µM,-1%
same,growth inhibition,[5]; at 3.7 µM,-1%
same,growth inhibition,[5]; [17],1%
same,growth inhibition,[5]; at 11.0 µM,-5%
same,growth inhibition,[5]; at 33.0 µM,-5%
same,growth inhibition,[5]; [18],49%
same,growth inhibition,[5]; at 50.0 µM,-0.3%
same,growth inhibition,[5]; at 100.0 µM,77% (active)
same,growth inhibition,[6]; at 1.2 µM,-6%
same,growth inhibition,[6]; at 3.7 µM,0%
same,growth inhibition,[6]; [17],-4%
same,growth inhibition,[6]; at 11.0 µM,-1%
same,growth inhibition,[6]; at 33.0 µM,-5%
same,growth inhibition,[6]; [18],5%
same,growth inhibition,[6]; at 50.0 µM,2.6%
same,growth inhibition,[6]; at 100.0 µM,56%
same,growth inhibition,[7]; at 1.2 µM,-3%
same,growth inhibition,[7]; at 3.7 µM,-4%
same,growth inhibition,[7]; at 11.0 µM,-11%
same,growth inhibition,[7]; at 33.0 µM,-10%
same,growth inhibition,[7]; at 100.0 µM,52%
same,growth inhibition,[8]; [17],-8%
same,growth inhibition,[8]; [18],29%
same,growth inhibition,[8]; at 50.0 µM,-4.55%
same,growth inhibition,[9]; at 1.2 µM,-7%
same,growth inhibition,[9]; at 3.7 µM,-7%
same,growth inhibition,[9]; at 11.0 µM,-18%
same,growth inhibition,[9]; at 33.0 µM,-13%
same,growth inhibition,[9]; at 100.0 µM,72% (active)
same,growth inhibition,[10]; [17],-14%
same,growth inhibition,[10]; [18],3%
same,growth inhibition,[10]; at 50.0 µM,-13.1%
same,growth inhibition,[11]; at 1.2 µM,5%
same,growth inhibition,[11]; at 3.7 µM,5%
same,growth inhibition,[11]; [17],17%
same,growth inhibition,[11]; at 11.0 µM,22%
same,growth inhibition,[11]; at 33.0 µM,38%
same,growth inhibition,[11]; [18],58%
same,growth inhibition,[11]; at 50.0 µM,35.6%
same,growth inhibition,[11]; at 100.0 µM,89% (active)
same,growth inhibition,[12]; at 1.2 µM,-2%
same,growth inhibition,[12]; at 3.7 µM,-5%
same,growth inhibition,[12]; at 11.0 µM,-6%
same,growth inhibition,[12]; at 33.0 µM,-13%
same,growth inhibition,[12]; at 100.0 µM,66%
same,growth inhibition,[13]; at 1.2 µM,-2%
same,growth inhibition,[13]; at 3.7 µM,-5%
same,growth inhibition,[13]; at 11.0 µM,-2%
same,growth inhibition,[13]; at 33.0 µM,-7%
same,growth inhibition,[13]; at 100.0 µM,69%
same,growth inhibition,[14]; at 1.2 µM,-3%
same,growth inhibition,[14]; at 3.7 µM,-2%
same,growth inhibition,[14]; at 11.0 µM,-3%
same,growth inhibition,[14]; at 33.0 µM,-3%
same,growth inhibition,[14]; at 100.0 µM,79% (active)
same,growth inhibition,[15]; [17],-4%
same,growth inhibition,[15]; [18],23%
same,growth inhibition,[15]; at 50.0 µM,-2.5%
same,growth inhibition,[16]; at 1.2 µM,-3%
same,growth inhibition,[16]; at 3.7 µM,-4%
same,growth inhibition,[16]; at 11.0 µM,1%
same,growth inhibition,[16]; at 33.0 µM,5%
same,growth inhibition,[16]; at 100.0 µM,85% (active)
Cc1ccccc1N=C(NO)c1ccccc1,growth inhibition,[1]; at 1.2 µM,10%
same,growth inhibition,[1]; at 3.7 µM,9%
same,growth inhibition,[1]; at 11.0 µM,22%
same,growth inhibition,[1]; at 33.0 µM,60%
same,growth inhibition,[1]; at 100.0 µM,97% (active)
same,growth inhibition,[2]; at 1.2 µM,0%
same,growth inhibition,[2]; at 3.7 µM,-4%
same,growth inhibition,[2]; at 11.0 µM,-6%
same,growth inhibition,[2]; at 33.0 µM,9%
same,growth inhibition,[2]; at 100.0 µM,93% (active)
same,growth inhibition,[3]; at 1.2 µM,1%
same,growth inhibition,[3]; at 3.7 µM,6%
same,growth inhibition,[3]; at 11.0 µM,15%
same,growth inhibition,[3]; at 33.0 µM,42%
same,growth inhibition,[3]; at 100.0 µM,67%
same,growth inhibition,[4]; at 1.2 µM,0%
same,growth inhibition,[4]; at 3.7 µM,-4%
same,growth inhibition,[4]; at 11.0 µM,-4%
same,growth inhibition,[4]; at 33.0 µM,30%
same,growth inhibition,[4]; at 100.0 µM,95% (active)
same,growth inhibition,[5]; at 1.2 µM,8%
same,growth inhibition,[5]; at 3.7 µM,15%
same,growth inhibition,[5]; [17],-141%
same,growth inhibition,[5]; at 11.0 µM,31%
same,growth inhibition,[5]; at 33.0 µM,59%
same,growth inhibition,[5]; [18],33%
same,growth inhibition,[5]; at 50.0 µM,90.6% (active)
same,growth inhibition,[5]; at 100.0 µM,97% (active)
same,growth inhibition,[6]; at 1.2 µM,1%
same,growth inhibition,[6]; at 3.7 µM,0%
same,growth inhibition,[6]; [17],-44%
same,growth inhibition,[6]; at 11.0 µM,-5%
same,growth inhibition,[6]; at 33.0 µM,49%
same,growth inhibition,[6]; [18],14%
same,growth inhibition,[6]; at 50.0 µM,82.8% (active)
same,growth inhibition,[6]; at 100.0 µM,97% (active)
same,growth inhibition,[7]; at 1.2 µM,0%
same,growth inhibition,[7]; at 3.7 µM,-4%
same,growth inhibition,[7]; at 11.0 µM,6%
same,growth inhibition,[7]; at 33.0 µM,29%
same,growth inhibition,[7]; at 100.0 µM,96% (active)
same,growth inhibition,[8]; [17],-61%
same,growth inhibition,[8]; [18],49%
same,growth inhibition,[8]; at 50.0 µM,80% (active)
same,growth inhibition,[9]; at 1.2 µM,-3%
same,growth inhibition,[9]; at 3.7 µM,-5%
same,growth inhibition,[9]; at 11.0 µM,-2%
same,growth inhibition,[9]; at 33.0 µM,20%
same,growth inhibition,[9]; at 100.0 µM,95% (active)
same,growth inhibition,[10]; [17],-56%
same,growth inhibition,[10]; [18],20%
same,growth inhibition,[10]; at 50.0 µM,74.2% (active)
same,growth inhibition,[11]; at 1.2 µM,3%
same,growth inhibition,[11]; at 3.7 µM,-1%
same,growth inhibition,[11]; [17],-67%
same,growth inhibition,[11]; at 11.0 µM,-5%
same,growth inhibition,[11]; at 33.0 µM,5%
same,growth inhibition,[11]; [18],37%
same,growth inhibition,[11]; at 50.0 µM,76.8% (active)
same,growth inhibition,[11]; at 100.0 µM,94% (active)
same,growth inhibition,[12]; at 1.2 µM,-3%
same,growth inhibition,[12]; at 3.7 µM,-3%
same,growth inhibition,[12]; at 11.0 µM,-4%
same,growth inhibition,[12]; at 33.0 µM,20%
same,growth inhibition,[12]; at 100.0 µM,94% (active)
same,growth inhibition,[13]; at 1.2 µM,1%
same,growth inhibition,[13]; at 3.7 µM,2%
same,growth inhibition,[13]; at 11.0 µM,2%
same,growth inhibition,[13]; at 33.0 µM,31%
same,growth inhibition,[13]; at 100.0 µM,95% (active)
same,growth inhibition,[14]; at 1.2 µM,1%
same,growth inhibition,[14]; at 3.7 µM,6%
same,growth inhibition,[14]; at 11.0 µM,15%
same,growth inhibition,[14]; at 33.0 µM,62%
same,growth inhibition,[14]; at 100.0 µM,98% (active)
same,growth inhibition,[15]; [17],-122%
same,growth inhibition,[15]; [18],29%
same,growth inhibition,[15]; at 50.0 µM,92.9% (active)
same,growth inhibition,[16]; at 1.2 µM,1%
same,growth inhibition,[16]; at 3.7 µM,2%
same,growth inhibition,[16]; at 11.0 µM,11%
same,growth inhibition,[16]; at 33.0 µM,35%
same,growth inhibition,[16]; at 100.0 µM,96% (active)
